± gives the standard deviation of the averaged measurements.
Tests used:
Drosophila melanogaster [1] = assay: olfactory response index (dipstick assay) (fraction of flies (RI; 1 aversion, 0.5 indifferent, 0 attraction)); higher = stronger aversion to the odorant; conditions: odorant concentration: 1% v/v, male
Drosophila melanogaster [2] = assay: as above; conditions: odorant concentration: 1% v/v, female
[3] = genotype (tubulin-GAL4 x UAS-RNAi line; control = progenitor): A5
[4] = genotype (tubulin-GAL4 x UAS-RNAi line; control = progenitor): control
[5] = genotype (tubulin-GAL4 x UAS-RNAi line; control = progenitor): obp 18a
[6] = genotype (tubulin-GAL4 x UAS-RNAi line; control = progenitor): obp 22a
[7] = genotype (tubulin-GAL4 x UAS-RNAi line; control = progenitor): obp 28a
[8] = genotype (tubulin-GAL4 x UAS-RNAi line; control = progenitor): obp 56a
[9] = genotype (tubulin-GAL4 x UAS-RNAi line; control = progenitor): obp 56c
[10] = genotype (tubulin-GAL4 x UAS-RNAi line; control = progenitor): obp 56f
[11] = genotype (tubulin-GAL4 x UAS-RNAi line; control = progenitor): obp 57a
[12] = genotype (tubulin-GAL4 x UAS-RNAi line; control = progenitor): obp 57b
[13] = genotype (tubulin-GAL4 x UAS-RNAi line; control = progenitor): obp 58c
[14] = genotype (tubulin-GAL4 x UAS-RNAi line; control = progenitor): obp 59a
[15] = genotype (tubulin-GAL4 x UAS-RNAi line; control = progenitor): obp 83a
[16] = genotype (tubulin-GAL4 x UAS-RNAi line; control = progenitor): obp 83c
[17] = genotype (tubulin-GAL4 x UAS-RNAi line; control = progenitor): obp 93a
[18] = genotype (tubulin-GAL4 x UAS-RNAi line; control = progenitor): obp 99b
[19] = genotype (tubulin-GAL4 x UAS-RNAi line; control = progenitor): obp 56h
[20] = genotype (tubulin-GAL4 x UAS-RNAi line; control = progenitor): obp 58b

CCC/C=C/C=O [(E)-2-hexenal]
olfactory response index (Drosophila melanogaster [1]; [3]): 0.565 ± 0.14
olfactory response index (Drosophila melanogaster [1]; [4]): 0.681 ± 0.13
olfactory response index (Drosophila melanogaster [1]; [5]): 0.494 ± 0.13
olfactory response index (Drosophila melanogaster [1]; [6]): 0.655 ± 0.11
olfactory response index (Drosophila melanogaster [1]; [7]): 0.672 ± 0.07
olfactory response index (Drosophila melanogaster [1]; [8]): 0.763 ± 0.079
olfactory response index (Drosophila melanogaster [1]; [9]): 0.618 ± 0.13
olfactory response index (Drosophila melanogaster [1]; [10]): 0.657 ± 0.065
olfactory response index (Drosophila melanogaster [1]; [11]): 0.555 ± 0.15
olfactory response index (Drosophila melanogaster [1]; [12]): 0.718 ± 0.037
olfactory response index (Drosophila melanogaster [1]; [13]): 0.732 ± 0.052
olfactory response index (Drosophila melanogaster [1]; [14]): 0.666 ± 0.0073
olfactory response index (Drosophila melanogaster [1]; [15]): 0.663 ± 0.1
olfactory response index (Drosophila melanogaster [1]; [16]): 0.67 ± 0.085
olfactory response index (Drosophila melanogaster [1]; [17]): 0.782 ± 0.14
olfactory response index (Drosophila melanogaster [1]; [18]): 0.29 ± 0.16
olfactory response index (Drosophila melanogaster [1]; [19]): 0.55 ± 0.12
olfactory response index (Drosophila melanogaster [2]; [3]): 0.723 ± 0.11
olfactory response index (Drosophila melanogaster [2]; [4]): 0.804 ± 0.15
olfactory response index (Drosophila melanogaster [2]; [5]): 0.724 ± 0.12
olfactory response index (Drosophila melanogaster [2]; [6]): 0.811 ± 0.14
olfactory response index (Drosophila melanogaster [2]; [7]): 0.753 ± 0.051
olfactory response index (Drosophila melanogaster [2]; [8]): 0.892 ± 0.028
olfactory response index (Drosophila melanogaster [2]; [9]): 0.768 ± 0.1
olfactory response index (Drosophila melanogaster [2]; [10]): 0.727 ± 0.076
olfactory response index (Drosophila melanogaster [2]; [11]): 0.843 ± 0.1
olfactory response index (Drosophila melanogaster [2]; [12]): 0.794 ± 0.18
olfactory response index (Drosophila melanogaster [2]; [20]): 0.703 ± 0.057
olfactory response index (Drosophila melanogaster [2]; [13]): 0.715 ± 0.11
olfactory response index (Drosophila melanogaster [2]; [14]): 0.767 ± 0.13
olfactory response index (Drosophila melanogaster [2]; [15]): 0.779 ± 0.088
olfactory response index (Drosophila melanogaster [2]; [16]): 0.837 ± 0.1
olfactory response index (Drosophila melanogaster [2]; [17]): 0.848 ± 0.054
olfactory response index (Drosophila melanogaster [2]; [18]): 0.529 ± 0.24
olfactory response index (Drosophila melanogaster [2]; [19]): 0.665 ± 0.17

CCOC(C)=O [ethyl acetate]
olfactory response index (Drosophila melanogaster [1]; [3]): 0.36 ± 0.22
olfactory response index (Drosophila melanogaster [1]; [4]): 0.266 ± 0.16
olfactory response index (Drosophila melanogaster [1]; [5]): 0.417 ± 0.15
olfactory response index (Drosophila melanogaster [1]; [6]): 0.176 ± 0.084
olfactory response index (Drosophila melanogaster [1]; [7]): 0.311 ± 0.18
olfactory response index (Drosophila melanogaster [1]; [8]): 0.0854 ± 0.099
olfactory response index (Drosophila melanogaster [1]; [9]): 0.17 ± 0.14
olfactory response index (Drosophila melanogaster [1]; [10]): 0.364 ± 0.31
olfactory response index (Drosophila melanogaster [1]; [11]): 0.236 ± 0.099
olfactory response index (Drosophila melanogaster [1]; [12]): 0.326 ± 0.14
olfactory response index (Drosophila melanogaster [1]; [13]): 0.181 ± 0.14
olfactory response index (Drosophila melanogaster [1]; [14]): 0.324 ± 0.23
olfactory response index (Drosophila melanogaster [1]; [15]): 0.21 ± 0.068
olfactory response index (Drosophila melanogaster [1]; [16]): 0.255 ± 0.11
olfactory response index (Drosophila melanogaster [1]; [17]): 0.352 ± 0.12
olfactory response index (Drosophila melanogaster [1]; [18]): 0.15 ± 0.14
olfactory response index (Drosophila melanogaster [1]; [19]): 0.227 ± 0.13
olfactory response index (Drosophila melanogaster [2]; [3]): 0.677 ± 0.11
olfactory response index (Drosophila melanogaster [2]; [4]): 0.639 ± 0.27
olfactory response index (Drosophila melanogaster [2]; [5]): 0.507 ± 0.12
olfactory response index (Drosophila melanogaster [2]; [6]): 0.669 ± 0.04
olfactory response index (Drosophila melanogaster [2]; [7]): 0.709 ± 0.13
olfactory response index (Drosophila melanogaster [2]; [8]): 0.486 ± 0.2
olfactory response index (Drosophila melanogaster [2]; [9]): 0.3 ± 0.1
olfactory response index (Drosophila melanogaster [2]; [10]): 0.559 ± 0.26
olfactory response index (Drosophila melanogaster [2]; [11]): 0.629 ± 0.015
olfactory response index (Drosophila melanogaster [2]; [12]): 0.61 ± 0.14
olfactory response index (Drosophila melanogaster [2]; [20]): 0.513 ± 0.31
olfactory response index (Drosophila melanogaster [2]; [13]): 0.561 ± 0.091
olfactory response index (Drosophila melanogaster [2]; [14]): 0.502 ± 0.25
olfactory response index (Drosophila melanogaster [2]; [15]): 0.471 ± 0.087
olfactory response index (Drosophila melanogaster [2]; [16]): 0.572 ± 0.0067
olfactory response index (Drosophila melanogaster [2]; [17]): 0.541 ± 0.13
olfactory response index (Drosophila melanogaster [2]; [18]): 0.2 ± 0.11
olfactory response index (Drosophila melanogaster [2]; [19]): 0.479 ± 0.06

OCCc1ccccc1 [2-phenylethanol]
olfactory response index (Drosophila melanogaster [1]; [3]): 0.116 ± 0.078
olfactory response index (Drosophila melanogaster [1]; [4]): 0.0893 ± 0.051
olfactory response index (Drosophila melanogaster [1]; [5]): 0.0701 ± 0.021
olfactory response index (Drosophila melanogaster [1]; [6]): 0.0651 ± 0.059
olfactory response index (Drosophila melanogaster [1]; [7]): 0.163 ± 0.03
olfactory response index (Drosophila melanogaster [1]; [8]): 0.0222 ± 0.021
olfactory response index (Drosophila melanogaster [1]; [9]): 0.0551 ± 0.048
olfactory response index (Drosophila melanogaster [1]; [10]): 0.0672 ± 0.04
olfactory response index (Drosophila melanogaster [1]; [11]): 0.0379 ± 0.021
olfactory response index (Drosophila melanogaster [1]; [12]): 0.138 ± 0.096
olfactory response index (Drosophila melanogaster [1]; [13]): 0.125 ± 0.076
olfactory response index (Drosophila melanogaster [1]; [14]): 0.155 ± 0.067
olfactory response index (Drosophila melanogaster [1]; [15]): 0.132 ± 0.06
olfactory response index (Drosophila melanogaster [1]; [16]): 0.127 ± 0.051
olfactory response index (Drosophila melanogaster [1]; [17]): 0.135 ± 0.043
olfactory response index (Drosophila melanogaster [1]; [18]): 0.0352 ± 0.025
olfactory response index (Drosophila melanogaster [1]; [19]): 0.106 ± 0.049
olfactory response index (Drosophila melanogaster [2]; [3]): 0.396 ± 0.15
olfactory response index (Drosophila melanogaster [2]; [4]): 0.5 ± 0.2
olfactory response index (Drosophila melanogaster [2]; [5]): 0.117 ± 0.066
olfactory response index (Drosophila melanogaster [2]; [6]): 0.403 ± 0.12
olfactory response index (Drosophila melanogaster [2]; [7]): 0.526 ± 0.051
olfactory response index (Drosophila melanogaster [2]; [8]): 0.299 ± 0.11
olfactory response index (Drosophila melanogaster [2]; [9]): 0.367 ± 0.17
olfactory response index (Drosophila melanogaster [2]; [10]): 0.414 ± 0.076
olfactory response index (Drosophila melanogaster [2]; [11]): 0.128 ± 0.068
olfactory response index (Drosophila melanogaster [2]; [12]): 0.379 ± 0.17
olfactory response index (Drosophila melanogaster [2]; [20]): 0.381 ± 0.17
olfactory response index (Drosophila melanogaster [2]; [13]): 0.166 ± 0.08
olfactory response index (Drosophila melanogaster [2]; [14]): 0.258 ± 0.074
olfactory response index (Drosophila melanogaster [2]; [15]): 0.414 ± 0.058
olfactory response index (Drosophila melanogaster [2]; [16]): 0.437 ± 0.14
olfactory response index (Drosophila melanogaster [2]; [17]): 0.422 ± 0.2
olfactory response index (Drosophila melanogaster [2]; [18]): 0.0815 ± 0.14
olfactory response index (Drosophila melanogaster [2]; [19]): 0.258 ± 0.2

CC(C)=CCCC(C)=CC=O (mixture of isomers) [citral]
olfactory response index (Drosophila melanogaster [1]; [3]): 0.266 ± 0.06
olfactory response index (Drosophila melanogaster [1]; [4]): 0.226 ± 0.041
olfactory response index (Drosophila melanogaster [1]; [5]): 0.202 ± 0.06
olfactory response index (Drosophila melanogaster [1]; [6]): 0.17 ± 0.11
olfactory response index (Drosophila melanogaster [1]; [7]): 0.387 ± 0.092
olfactory response index (Drosophila melanogaster [1]; [8]): 0.0537 ± 0.02
olfactory response index (Drosophila melanogaster [1]; [9]): 0.186 ± 0.067
olfactory response index (Drosophila melanogaster [1]; [10]): 0.452 ± 0.042
olfactory response index (Drosophila melanogaster [1]; [11]): 0.215 ± 0.046
olfactory response index (Drosophila melanogaster [1]; [12]): 0.321 ± 0.11
olfactory response index (Drosophila melanogaster [1]; [13]): 0.166 ± 0.046
olfactory response index (Drosophila melanogaster [1]; [14]): 0.517 ± 0.0054
olfactory response index (Drosophila melanogaster [1]; [15]): 0.101 ± 0.099
olfactory response index (Drosophila melanogaster [1]; [16]): 0.292 ± 0.16
olfactory response index (Drosophila melanogaster [1]; [17]): 0.285 ± 0.083
olfactory response index (Drosophila melanogaster [1]; [18]): 0.0832 ± 0.075
olfactory response index (Drosophila melanogaster [1]; [19]): 0.226 ± 0.13
olfactory response index (Drosophila melanogaster [2]; [3]): 0.595 ± 0.02
olfactory response index (Drosophila melanogaster [2]; [4]): 0.674 ± 0.046
olfactory response index (Drosophila melanogaster [2]; [5]): 0.292 ± 0.12
olfactory response index (Drosophila melanogaster [2]; [6]): 0.474 ± 0.18
olfactory response index (Drosophila melanogaster [2]; [7]): 0.552 ± 0.055
olfactory response index (Drosophila melanogaster [2]; [8]): 0.195 ± 0.075
olfactory response index (Drosophila melanogaster [2]; [9]): 0.606 ± 0.034
olfactory response index (Drosophila melanogaster [2]; [10]): 0.639 ± 0.027
olfactory response index (Drosophila melanogaster [2]; [11]): 0.636 ± 0.17
olfactory response index (Drosophila melanogaster [2]; [12]): 0.642 ± 0.097
olfactory response index (Drosophila melanogaster [2]; [20]): 0.687 ± 0.15
olfactory response index (Drosophila melanogaster [2]; [13]): 0.409 ± 0.19
olfactory response index (Drosophila melanogaster [2]; [14]): 0.68 ± 0.086
olfactory response index (Drosophila melanogaster [2]; [15]): 0.479 ± 0.091
olfactory response index (Drosophila melanogaster [2]; [16]): 0.262 ± 0.091
olfactory response index (Drosophila melanogaster [2]; [17]): 0.536 ± 0.16
olfactory response index (Drosophila melanogaster [2]; [18]): 0.317 ± 0.01
olfactory response index (Drosophila melanogaster [2]; [19]): 0.66 ± 0.13
